# Targets with a hit are over-represented here; the source holds about 7,900 in all. About 0.6% of all pairs of compound and target were hits. Unmarked numbers belong to inactive results.
# What was measured:
# Experiment in all cases: log2 fold change, soluble protein after heating vs DMSO (PISA); higher = thermal stabilisation; K562 cells, 10 uM, 30 min; active = over 0.2 and 3.5 SD of the protein, either way, in both replicates (recomputed)
# erlotinib = compound: C#Cc1cccc(Nc2ncnc3cc(OCCOC)c(OCCOC)cc23)c1 [erlotinib]
# Outline: (§1)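 Values are thermal stability changes relative to control samples and are taken from duplicates. They are stated as log2 fold changes. Before quantification by TMTpro 16plex LC-MS/MS with equalised channel sums, K562 cells at 2×10^6 cells/mL were treated with 10 μM compound for 30 min, heated in aliquots for 3 min across 48°C-58°C, pooled, extracted in PBS with 0.5% NP-40 at 4°C, and centrifuged at 21,000xg for 90 min to give the soluble supernatant.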
# [1] = compound: C/C(=N\NC(=O)C1=CC(=CC=C1)S(=O)(=O)N2CCOCC2)/C3=C(C=CC(=C3)Cl)O
# Outline: as §1
# [2] = compound: C1=CC(=C(C=C1Cl)C2=NC3=NC=CN=C3C(=N2)NC4=CC=NC=C4)F
# Outline: as §1
# [3] = compound: C1=CC(=CC=C1C2=NC3=C(N2)C=C(C=C3)C(=O)N)OC4=CC=C(C=C4)Cl
# Outline: as §1
# [4] = compound: C1=CC2=C(C=CC(=C2)/C=C\3/C(=O)NC(=NCC4=CC=CS4)S3)N=C1
# Outline: as §1
# [5] = compound: C1=CC2=NC=CN=C2C=C1/C=C/3\C(=O)NC(=O)S3
# Outline: as §1
# [6] = compound: C1=CC=C(C=C1)C2=NC(=C(N2)C3=CC=NC=C3)C4=CC(=C(C=C4)Cl)O
# Outline: as §1
# [7] = compound: C1=CC=C2C(=C1)C3=NNC4=CC=CC(=C43)C2=O
# Outline: as §1
# [8] = compound: C1CCN(C1)C(=O)NC2=CC=CC(=C2)NC3=NC=C(C(=N3)NCCC4=CN=CN4)Br
# Outline: as §1
# [9] = compound: C1CN(CCC1(CC2=CC=C(C=C2)Cl)N)C3=NC=NC4=C3C=CN4
# Outline: as §1
# IRAK-1-4 Inhibitor I = compound: C1COCCN1CCN2C3=CC=CC=C3N=C2NC(=O)C4=CC(=CC=C4)[N+](=O)[O-] [IRAK-1-4 Inhibitor I]
# Outline: as §1
# ibrutinib = compound: C=CC(=O)N1CCC[C@@H](n2nc(-c3ccc(Oc4ccccc4)cc3)c3c(N)ncnc32)C1 [ibrutinib]
# Outline: as §1
# [10] = compound: CC(=O)c1cnc2ccc(-c3cc(Cl)c(O)c(Cl)c3)nc2c1N[C@H]1CC[C@H](CN(C)C)CC1
# Outline: as §1
# ralimetinib = compound: CC(C)(C)Cn1c(N)nc2ccc(-c3[nH]c(C(C)(C)C)nc3-c3ccc(F)cc3)nc21 [ralimetinib]
# Outline: as §1
# [11] = compound: CC(C)(O)CC(=O)NCCn1ccc2ncnc(Nc3ccc(Oc4cccc(C(F)(F)F)c4)c(Cl)c3)c21
# Outline: as §1
# [12] = compound: CC(C)C1=C2N=C(C=C(N2N=C1)NCC3=CC=CC=C3)NCCCCCCN
# Outline: as §1
# [13] = compound: CC(C)C[C@@H](C=O)NC(=O)[C@H](CC(C)C)NC(=O)[C@H](CC(C)C)NC(=O)OCc1ccccc1
# Outline: as §1
# pinometostat = compound: CC(C)N(C[C@H]1O[C@@H](n2cnc3c(N)ncnc32)[C@H](O)[C@@H]1O)[C@H]1C[C@@H](CCc2nc3cc(C(C)(C)C)ccc3[nH]2)C1 [pinometostat]
# Outline: as §1
# [14] = compound: CC1=C(C(CC(=O)N1)C2=CC=C(C=C2)C(F)(F)F)C(=O)NC3=C(C=C4C(=C3)C=NN4)F
# Outline: as §1
# [15] = compound: CC1=C(C2=C(C=C1)C(=O)C3=CC=CC=C3N2CCCN)C
# Outline: as §1
# UniProt Q12769, sequence (Q12769 whole entry, looked up): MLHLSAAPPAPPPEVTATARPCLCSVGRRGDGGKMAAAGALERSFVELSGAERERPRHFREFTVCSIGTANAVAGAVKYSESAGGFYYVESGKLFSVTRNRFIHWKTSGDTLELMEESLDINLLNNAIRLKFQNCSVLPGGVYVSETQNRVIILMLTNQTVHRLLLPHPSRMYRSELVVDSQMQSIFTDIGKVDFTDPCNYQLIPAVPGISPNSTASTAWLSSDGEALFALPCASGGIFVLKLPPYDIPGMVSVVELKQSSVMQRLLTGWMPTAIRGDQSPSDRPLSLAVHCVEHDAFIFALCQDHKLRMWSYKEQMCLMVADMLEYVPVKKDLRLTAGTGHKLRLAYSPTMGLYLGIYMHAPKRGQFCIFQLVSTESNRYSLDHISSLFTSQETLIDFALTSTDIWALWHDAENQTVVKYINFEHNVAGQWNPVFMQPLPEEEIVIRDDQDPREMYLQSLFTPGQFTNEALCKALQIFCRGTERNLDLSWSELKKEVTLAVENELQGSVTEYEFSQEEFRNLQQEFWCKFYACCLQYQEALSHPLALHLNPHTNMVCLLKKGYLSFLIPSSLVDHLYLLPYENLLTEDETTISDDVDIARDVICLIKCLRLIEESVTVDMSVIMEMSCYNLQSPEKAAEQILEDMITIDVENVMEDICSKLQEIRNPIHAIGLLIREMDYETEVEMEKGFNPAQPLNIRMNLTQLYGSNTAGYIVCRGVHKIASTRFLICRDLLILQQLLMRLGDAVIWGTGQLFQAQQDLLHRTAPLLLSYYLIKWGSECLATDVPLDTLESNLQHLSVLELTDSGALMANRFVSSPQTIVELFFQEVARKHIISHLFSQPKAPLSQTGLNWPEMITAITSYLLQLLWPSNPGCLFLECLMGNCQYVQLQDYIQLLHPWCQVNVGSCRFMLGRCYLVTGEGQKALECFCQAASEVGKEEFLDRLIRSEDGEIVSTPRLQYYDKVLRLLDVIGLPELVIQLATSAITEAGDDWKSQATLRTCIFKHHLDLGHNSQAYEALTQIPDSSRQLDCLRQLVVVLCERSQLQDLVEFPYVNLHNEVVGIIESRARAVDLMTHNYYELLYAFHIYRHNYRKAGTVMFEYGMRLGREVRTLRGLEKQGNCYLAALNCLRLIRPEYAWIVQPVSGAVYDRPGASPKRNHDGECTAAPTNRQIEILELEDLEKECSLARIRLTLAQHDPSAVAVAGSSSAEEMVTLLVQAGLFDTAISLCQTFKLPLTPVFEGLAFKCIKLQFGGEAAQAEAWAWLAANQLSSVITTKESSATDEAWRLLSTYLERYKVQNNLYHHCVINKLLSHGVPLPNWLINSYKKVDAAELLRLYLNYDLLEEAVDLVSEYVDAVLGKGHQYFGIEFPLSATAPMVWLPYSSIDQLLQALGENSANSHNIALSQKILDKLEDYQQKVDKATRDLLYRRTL
# UniProt Q96T76, sequence (Q96T76 whole entry, looked up): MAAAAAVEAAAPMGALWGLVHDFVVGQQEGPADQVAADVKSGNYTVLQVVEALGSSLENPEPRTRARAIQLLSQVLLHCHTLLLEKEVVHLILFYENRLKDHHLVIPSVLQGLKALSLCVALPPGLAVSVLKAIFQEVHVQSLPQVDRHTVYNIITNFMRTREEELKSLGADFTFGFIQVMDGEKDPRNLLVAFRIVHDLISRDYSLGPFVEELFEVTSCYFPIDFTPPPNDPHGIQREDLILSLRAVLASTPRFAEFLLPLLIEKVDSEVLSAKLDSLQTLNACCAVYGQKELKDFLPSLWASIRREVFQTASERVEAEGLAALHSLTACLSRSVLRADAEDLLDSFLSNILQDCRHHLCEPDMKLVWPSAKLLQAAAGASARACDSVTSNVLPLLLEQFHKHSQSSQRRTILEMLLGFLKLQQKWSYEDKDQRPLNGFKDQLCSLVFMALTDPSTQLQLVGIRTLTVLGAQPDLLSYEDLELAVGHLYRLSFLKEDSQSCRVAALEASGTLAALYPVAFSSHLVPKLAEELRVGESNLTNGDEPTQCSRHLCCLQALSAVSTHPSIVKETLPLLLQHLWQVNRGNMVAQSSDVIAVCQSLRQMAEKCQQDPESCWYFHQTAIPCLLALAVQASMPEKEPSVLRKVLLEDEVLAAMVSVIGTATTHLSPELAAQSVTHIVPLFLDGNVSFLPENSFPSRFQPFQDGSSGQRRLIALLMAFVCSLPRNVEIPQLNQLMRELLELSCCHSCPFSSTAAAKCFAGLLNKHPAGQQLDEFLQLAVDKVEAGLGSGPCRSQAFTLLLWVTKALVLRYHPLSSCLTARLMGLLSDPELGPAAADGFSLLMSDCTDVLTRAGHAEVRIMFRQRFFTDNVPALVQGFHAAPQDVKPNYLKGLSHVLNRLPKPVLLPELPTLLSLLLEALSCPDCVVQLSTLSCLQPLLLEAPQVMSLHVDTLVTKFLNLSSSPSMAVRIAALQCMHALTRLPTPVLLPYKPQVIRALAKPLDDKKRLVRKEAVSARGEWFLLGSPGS
# UniProt P30419, sequence (P30419 whole entry, looked up): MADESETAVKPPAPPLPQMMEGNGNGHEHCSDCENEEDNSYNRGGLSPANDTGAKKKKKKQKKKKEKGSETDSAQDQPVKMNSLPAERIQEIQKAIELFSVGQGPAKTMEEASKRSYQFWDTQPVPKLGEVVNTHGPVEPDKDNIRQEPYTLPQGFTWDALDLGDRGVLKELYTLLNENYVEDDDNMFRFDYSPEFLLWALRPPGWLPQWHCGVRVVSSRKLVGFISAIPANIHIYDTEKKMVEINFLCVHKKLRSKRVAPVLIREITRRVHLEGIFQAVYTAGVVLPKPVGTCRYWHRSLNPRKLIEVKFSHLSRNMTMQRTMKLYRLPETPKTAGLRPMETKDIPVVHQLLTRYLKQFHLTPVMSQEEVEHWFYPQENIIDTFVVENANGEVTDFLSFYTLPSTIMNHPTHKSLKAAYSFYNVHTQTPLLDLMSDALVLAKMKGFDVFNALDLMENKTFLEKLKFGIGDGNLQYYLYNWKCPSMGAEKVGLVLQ
# UniProt Q8N5F7, sequence (Q8N5F7 whole entry, looked up): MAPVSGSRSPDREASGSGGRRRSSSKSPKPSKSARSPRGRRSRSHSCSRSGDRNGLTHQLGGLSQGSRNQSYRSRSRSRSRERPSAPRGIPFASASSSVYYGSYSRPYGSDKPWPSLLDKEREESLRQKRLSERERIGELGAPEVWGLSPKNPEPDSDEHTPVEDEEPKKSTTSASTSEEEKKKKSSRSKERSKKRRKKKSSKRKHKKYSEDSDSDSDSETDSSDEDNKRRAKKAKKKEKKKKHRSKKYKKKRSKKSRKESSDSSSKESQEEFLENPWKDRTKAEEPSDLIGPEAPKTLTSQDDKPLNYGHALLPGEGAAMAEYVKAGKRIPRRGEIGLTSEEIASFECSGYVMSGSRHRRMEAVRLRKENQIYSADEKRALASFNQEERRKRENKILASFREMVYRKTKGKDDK
# UniProt O60890, sequence (O60890 whole entry, looked up): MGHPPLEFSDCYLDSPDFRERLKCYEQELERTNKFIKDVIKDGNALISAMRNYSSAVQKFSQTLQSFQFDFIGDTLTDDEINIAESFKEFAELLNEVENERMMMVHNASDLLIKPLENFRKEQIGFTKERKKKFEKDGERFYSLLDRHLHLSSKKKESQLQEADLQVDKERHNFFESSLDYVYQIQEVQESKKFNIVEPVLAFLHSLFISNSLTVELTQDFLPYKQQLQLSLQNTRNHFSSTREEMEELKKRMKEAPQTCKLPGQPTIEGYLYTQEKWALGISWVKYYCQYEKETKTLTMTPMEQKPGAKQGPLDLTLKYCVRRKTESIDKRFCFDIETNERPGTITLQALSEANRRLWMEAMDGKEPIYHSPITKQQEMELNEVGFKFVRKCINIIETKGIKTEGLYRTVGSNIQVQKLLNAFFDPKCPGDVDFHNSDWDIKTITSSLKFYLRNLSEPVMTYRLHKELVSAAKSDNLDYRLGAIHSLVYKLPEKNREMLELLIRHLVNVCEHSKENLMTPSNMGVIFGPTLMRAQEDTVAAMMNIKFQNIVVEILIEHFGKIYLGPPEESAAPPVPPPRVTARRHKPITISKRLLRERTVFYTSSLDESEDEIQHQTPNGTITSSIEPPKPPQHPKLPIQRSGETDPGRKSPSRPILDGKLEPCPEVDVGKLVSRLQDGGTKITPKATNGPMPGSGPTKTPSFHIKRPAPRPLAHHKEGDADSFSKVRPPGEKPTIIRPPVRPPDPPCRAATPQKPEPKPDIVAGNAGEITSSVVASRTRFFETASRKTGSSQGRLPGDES
# UniProt Q9Y314, sequence (Q9Y314 whole entry, looked up): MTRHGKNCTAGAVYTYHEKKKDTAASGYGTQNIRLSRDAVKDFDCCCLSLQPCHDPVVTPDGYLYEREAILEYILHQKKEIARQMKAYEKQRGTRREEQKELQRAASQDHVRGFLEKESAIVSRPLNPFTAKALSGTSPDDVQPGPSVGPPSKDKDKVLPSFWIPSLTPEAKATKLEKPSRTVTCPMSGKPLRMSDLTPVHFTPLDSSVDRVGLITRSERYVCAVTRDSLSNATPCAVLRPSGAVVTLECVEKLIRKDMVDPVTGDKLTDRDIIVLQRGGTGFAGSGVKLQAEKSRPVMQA
# UniProt Q9BRP4, sequence (Q9BRP4 whole entry, looked up): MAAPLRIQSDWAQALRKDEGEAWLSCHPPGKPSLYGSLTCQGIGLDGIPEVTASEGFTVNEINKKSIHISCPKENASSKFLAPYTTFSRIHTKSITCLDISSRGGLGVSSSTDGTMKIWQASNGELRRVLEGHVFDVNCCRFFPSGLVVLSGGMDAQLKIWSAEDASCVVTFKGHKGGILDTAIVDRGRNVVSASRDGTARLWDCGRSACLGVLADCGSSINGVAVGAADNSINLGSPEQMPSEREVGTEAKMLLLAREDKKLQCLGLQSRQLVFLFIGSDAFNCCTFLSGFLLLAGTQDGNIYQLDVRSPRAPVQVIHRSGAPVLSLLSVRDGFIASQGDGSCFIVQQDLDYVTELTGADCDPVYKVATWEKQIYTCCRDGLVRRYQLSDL
Target,log2 fold change (erlotinib),log2 fold change [1],log2 fold change [2],log2 fold change [3],log2 fold change [4],log2 fold change [5],log2 fold change [6],log2 fold change [7],log2 fold change [8],log2 fold change [9],log2 fold change (IRAK-1-4 Inhibitor I),log2 fold change (ibrutinib),log2 fold change [10],log2 fold change (ralimetinib),log2 fold change [11],log2 fold change [12],log2 fold change [13],log2 fold change (pinometostat),log2 fold change [14],log2 fold change [15]
NCK1 (UniProt P16333),0.045,0.206,-0.066,0,0.179,-0.019,-0.084,0,-0.135,-0.081,-0.178,-0.154,-0.252,0.044,-0.038,-0.283,0.082,0.076,0.005,0.039
ORC3 isoform 2 (UniProt Q9UBD5),0.134,-0.068,-0.024,-0.021,0.214,0.042,0.013,0.072,-0.013,0.07,-0.113,-0.015,-0.132,-0.059,-0.383,-0.338,-0.013,0.012,0.045,-0.049
NTMT1 (UniProt Q9BV86),0.039,0.13,0.086,0.002,0.039,0.032,0.006,0.086,-0.101,0.151,0,0.011,-0.046,-0.02,-0.053,0.095,-0.052,-0.029,-0.082,0.157
PAAF1 (UniProt Q9BRP4),0.038,0.032,0.097,0.068,-0.009,0.009,0.027,0,0.003,0.009,0.037,-0.003,-0.029,0.001,0.007,0.037,-0.28 (active),-0.026,0.008,0.027
NMD3 (UniProt Q96D46),0.025,0.011,0.052,0.023,0.009,-0.02,0.05,0.013,0.064,-0.281 (active),0.001,-0.046,0.017,-0.049,-0.104,-0.069,-0.141,-0.026,-0.064,-0.392 (active)
NKAP (UniProt Q8N5F7),0.029,0.023,-0.041,0.041,-0.189,-0.047,-0.085,-0.051,-0.064,-0.007,0,0.004,-0.218,0.033,0.105,-0.123,0.103,0.032,0.165,-0.022
OAT (UniProt P04181),0.063,0.099,0.045,-0.091,0.042,-0.151,-0.183,-0.001,-0.037,-0.023,0.044,-0.006,-0.044,-0.053,-0.113,-0.245 (active),0.007,-0.027,-0.006,-0.007
NANS (UniProt Q9NR45),-0.016,0.031,0.066,-0.022,0.028,0.023,0.036,0.02,0.016,0.022,0.091,-0.034,-0.01,0.015,-0.043,-0.006,-0.036,0,0.033,0.065
MON1B (UniProt Q7L1V2),0.016,0.04,-0.021,0.023,0.089,-0.01,0.066,-0.004,-0.005,-0.006,0.047,0.037,-0.013,0.095,-0.006,-0.406 (active),0,-0.039,-0.023,0
MSH2 (UniProt P43246),0.038,0.109,0.066,-0.004,0.037,0.025,-0.016,0.035,-0.064,-0.059,-0.024,-0.066,0.018,-0.031,-0.041,-0.019,0.023,-0.023,-0.015,0.357 (active)
NOSIP (UniProt Q9Y314),0.062,0.16,0.049,-0.05,-0.041,0.039,-0.033,-0.03,-0.234,-0.249,-0.401,-0.032,-0.033,-0.065,-0.135,-0.106,-0.039,0.085,-0.143,0.186
PACS1 (UniProt Q6VY07),0.027,0.036,-0.049,0.01,0.016,-0.077,-0.039,-0.084,-0.048,-0.063,-0.002,-0.016,-0.297 (active),-0.024,-0.014,-0.011,0,-0.029,-0.098,-0.007
NRF1 isoform 4 (UniProt Q16656),0.079,0.012,-0.161,-0.028,0.053,-0.001,-0.012,-0.116,-0.051,-0.003,-0.014,-0.007,-0.059,0.024,0.082,-0.125,-0.025,-0.004,-0.037,-0.419 (active)
NCAPH (UniProt Q15003),0.201,0.09,0.008,-0.059,0.024,0.022,-0.009,0.02,-0.004,-0.096,-0.124,-0.045,0.097,0.007,-0.094,-0.023,0.02,0.08,0.017,-0.006
NASP (UniProt P49321),-0.018,0.048,0.079,-0.018,-0.02,0.059,-0.018,-0.004,0.001,-0.022,0.01,-0.044,0.033,0.019,-0.004,-0.05,-0.009,-0.048,-0.021,-0.09
NPEPPS (UniProt P55786),0.002,0.058,0.054,-0.027,0.061,0.002,0.005,0.035,-0.009,0.045,0.039,0,-0.013,0.021,-0.117,0.254 (active),-0.035,-0.026,-0.01,0.045
NUP160 (UniProt Q12769),0.001,0.022,0.01,-0.024,-0.006,0.045,-0.017,-0.091,-0.085,-0.025,-0.03,-0.041,-0.13,-0.002,-0.032,-0.137,-0.01,0.058,0.001,-0.012
NEDD4L (UniProt Q96PU5),0.014,0.078,-0.078,0.005,0.016,0.035,0.146,0.019,-0.026,-0.076,0.026,-0.002,-0.014,-0.293 (active),-0.01,-0.107,-0.059,0.027,-0.017,-0.084
MRPS35 (UniProt P82673),-0.068,-0.028,-0.048,0.14,0.003,-0.043,0.022,0.096,0.042,-0.08,-0.035,0.004,-0.082,-0.035,-0.047,-0.024,0.083,0.078,0.006,-0.186
MMS19 isoform 8 (UniProt Q96T76),-0.01,0.001,0.044,-0.025,0.113,0.053,0.05,0.016,-0.01,-0.01,-0.141,-0.029,-0.028,0.078,-0.082,-0.216,0.006,0.084,-0.018,0.011
OPHN1 (UniProt O60890),0.022,-0.155,0.101,-0.009,0.24,0.03,-0.007,0.039,0.044,0.04,-0.086,-0.145,-0.021,-0.033,-0.146,0.12,-0.042,-0.062,-0.034,0.069
MRPS10 (UniProt P82664),-0.036,-0.089,-0.103,0.048,0.102,0.023,-0.037,0.04,0.001,-0.012,-0.024,0.02,-0.065,-0.031,0.01,-0.027,0.066,0.045,0.041,-0.28
NMT1 (UniProt P30419),-0.002,0.001,0.039,-0.009,-0.01,0.07,-0.002,0.05,0.036,-0.363 (active),0.023,0.028,0.017,0.017,-0.047,-0.053,0.008,0.037,0.009,-0.051
NACC1 (UniProt Q96RE7),0.134,0.242,0.065,-0.034,-0.017,0.05,-0.02,-0.08,-0.059,-0.01,-0.026,-0.048,-0.109,-0.017,-0.058,-0.352 (active),-0.014,-0.015,0.034,-0.193

# Reference: the supplement of paper PMC10849652
